Measurements published in PubChem BioAssay AID624300 (Southern Research Specialized Biocontainment Screening …, 2012).
The whole screen tested about 2,400 compounds, of which about 360 (15%) were called active.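 Rule for the calls: active = viability falls under 70% at one or more tested concentrations, taken as toxicity; inactive = viability stays over 70% at every dose.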 The list is a sample of the results. Measured potencies and affinities stand elsewhere.

assay: HeLa cell cytotoxicity, dose response, cytotoxicity control for MgcRacGAP inhibitor project (AID 624300); settings: CellTiter-Glo luminescence, 24 h; series mostly up to 100 µM; viability: at the top concentration;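 note: 100% = median of untreated control wells on the same plate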

Compound	viability
COC(=O)CC1SC(=O)NC1=Nc1ccc(O)cc1 (centres undefined)	113% (inactive)
S=c1[nH]c2ccccc2n2c(=S)[nH]nc12	87.8% (inactive)
O=C(CNC(=O)c1cccs1)N/N=C/c1ccc(O)cc1O	102% (inactive)
COc1ccc(N2CCN(C(CNS(=O)(=O)c3cccs3)c3cccnc3)CC2)cc1 (centres undefined)	98.2% (inactive)
O=C1Nc2ccccc2C1=Nc1ccc2[nH]c3ccccc3c2c1	103% (inactive)
COc1ccc(CN(C)CC(=O)Nc2ccc(Cl)cc2C(F)(F)F)c(OC)c1	82.5% (inactive)
O=S(=O)(O)c1ccc(O)c2cc(Nc3ccccc3)ccc12	104% (inactive)
O=S(=O)(O)c1cc(O)c2ccc(Nc3ccccc3)cc2c1	103% (inactive)
CCOc1ccccc1Oc1cn[nH]c1-c1ccc(O)cc1O	86.2% (inactive)
COc1cc(CNc2ccc3[nH]c(=O)[nH]c3c2)ccc1OCc1cccc(C)c1	97% (inactive)
CCOc1cc(/C=N/NC(=O)c2c(-c3ccccc3)noc2C)ccc1O	113% (inactive)
O=C1/C(=C/c2ccc(O)c(O)c2)Oc2cc(O)ccc21	100% (inactive)
COc1cc(/C=C2\Oc3cc(O)ccc3C2=O)ccc1O	113% (inactive)
COC(=O)C1=C(O)/C(=C\c2ccc(O)c(OC)c2)N=C1C	104% (inactive)
COc1cc(/C=C2/C(=O)NN(c3ccc(Cl)cc3)C2=O)cc(Br)c1O	104% (inactive)
O=C1ON=C(c2ccccc2)/C1=C/c1ccco1	81.6% (inactive)
O=[N+]([O-])c1cccc(S(=O)(=O)N/N=C/c2ccc(O)cc2)c1	114% (inactive)
COc1cc(/C=C/CN2CCC(Oc3ccc(C(=O)N4CCCC4)cc3)CC2)ccc1O	89.1% (inactive)
Nc1ccc(N2CCN(c3ccc(F)cc3)CC2)cc1	103% (inactive)
c1ccc(CNc2ccc(N3CCOCC3)cc2)cc1	99.7% (inactive)
COc1ncnc2c1ncn2CCCNc1ccc(C)c(C)c1	98.5% (inactive)
Cc1[nH]c2ccccc2c1/C=N/Nc1nncn1N	94.1% (inactive)
Cc1cc(C)nc(N/N=C/c2c[nH]c3ccccc23)n1	105% (inactive)
C/C(=N\Nc1nc2ccccc2[nH]1)c1cccs1	83% (inactive)
O=C(O)c1ccc(N/N=C/c2c[nH]c3ccccc23)cc1	103% (inactive)

Compound	viability
O=c1cc(CN2CCOCC2)c2ccc(O)c(O)c2o1	87.7% (inactive)
COc1cc(/C=N/NC(=O)Cn2nnc3ccccc32)ccc1O	99.2% (inactive)
O=C(Nc1ccc(O)cc1)c1cc2ccccc2c(=O)s1	107% (inactive)
CC[N+](CC)(CC)CCCCOc1ccc2c(c1)C(=O)c1cc(OCCCC[N+](CC)(CC)CC)ccc1-2	99.7% (inactive)
FC(F)(F)c1cccc(N2CCC(N=CN3CCCCCC3)=N2)c1	94.9% (inactive)
Oc1ccc(/C=N/Nc2ccc(C(F)(F)F)cn2)cc1	98% (inactive)
Oc1ccc(C=NNc2ccccn2)c(O)c1	89.5% (inactive)
Oc1cccc(Nc2ccccc2)c1	95.9% (inactive)
Nc1ccc(Nc2ccccc2)c(Cl)c1	94.6% (inactive)
CCOc1cc(/C=N/NC(=O)c2ccc(NC(=O)C3CC3)cc2)ccc1O	88.8% (inactive)
O=C(CCN1CCCCCC1)Nc1ccc2c(c1)OCCO2	105% (inactive)
C/C(CC(=O)Nc1ccc(N(C)C)cc1)=N\NC(=O)c1ccc([N+](=O)[O-])cc1	94.7% (inactive)
O=C(Nc1ccc(O)cc1)c1cccc(Oc2ccc([N+](=O)[O-])cc2)c1	86.5% (inactive)
O=C(CNC(=O)c1ccco1)N/N=C/c1ccc(O)cc1O	108% (inactive)
Cc1ccc(OC(=S)Nc2ccc(O)cc2)cc1	109% (inactive)
COc1ccc(/C=N/Nc2nc3ccccc3s2)cc1O	97.9% (inactive)
COc1cc(/C=N/Nc2nc(C)cc(=O)[nH]2)ccc1O	94.6% (inactive)
Cc1ccsc1/C=N/Nc1nc2ccccc2[nH]1	89.9% (inactive)
COc1cc(/C=N/NC(=O)c2cc3ccccc3[nH]2)ccc1O	91.6% (inactive)
CCC(=Nc1ccc(N)cc1)C1=C(O)C(C(=O)OC)C(C)(C)CC1=O (centres undefined)	101% (inactive)
COc1ccc(OC)c(CN2CCN(Cc3ccc(OC)c(OC)c3OC)CC2)c1	96.2% (inactive)
CC1CC(C)(C)N(C(=O)CN2CCN(C)CC2)c2ccccc21 (centres undefined)	100% (inactive)
COc1ccccc1-n1c(=O)c2c3c(sc2n2c(=S)[nH]nc12)CCC3	88.5% (inactive)
Oc1ccc(/C=N/Nc2ncnc3c2ncn3Cc2ccccc2)cc1O	85.7% (inactive)
O=[N+]([O-])c1cccc(CN2CCN(c3cccc4[nH]ccc34)CC2)c1	105% (inactive)

Compound	viability
COc1ccccc1/C=C(/C(=O)OCC(=O)Nc1ccc(N(C)C)cc1)c1ccccc1	102% (inactive)
COc1ccc(S(=O)(=O)N2CCC(N3CCN(c4ccccc4OC)CC3)CC2)cc1	101% (inactive)
Cc1cccc(CN2CCN(Cc3ccco3)CC2)c1	100% (inactive)
Nc1[nH]c2cc([N+](=O)[O-])ccc2c1-c1ccccn1	98.9% (inactive)
COc1ccc(NCc2cc3ccccc3[nH]c2=O)cc1	83.7% (inactive)
CN(C)c1ccc(NC(=O)COC(=O)CNC(=O)c2cccs2)cc1	100% (inactive)
Cc1cc(OCCCN2CCN(Cc3ccccc3)CC2)ccc1[N+](=O)[O-]	87.5% (inactive)
Cc1c(N=C2NC(=O)/C(=C/c3ccc(O)cc3)S2)c(=O)n(-c2ccccc2)n1C	97.4% (inactive)
O=C(CSc1ccc2ccccc2n1)N/N=C/c1ccc(O)cc1	100% (inactive)
O=C(CCN1CCN(C(c2ccccc2)c2ccccc2)CC1)N/N=C/c1ccc(O)cc1	95% (inactive)
CCCOC(=O)c1ccc(O)c(OC)c1	99.9% (inactive)
COc1ccc(NC(C)c2cc(Cl)ccc2O)cc1 (centres undefined)	88.7% (inactive)
O=C(C1CCN(Cc2cc(Cl)ccc2O)CC1)N1CCN(Cc2ccccc2)CC1	92.7% (inactive)
COc1ccc(/C=C2\C(=O)NC(=O)c3ccccc32)cc1OC	102% (inactive)
COc1cccc(CNc2ccc(N3CCC(C)CC3)cc2)c1OC	102% (inactive)
COc1cc(/C=N/NC(=O)/C(=C\c2ccc3c(c2)OCO3)NC(=O)c2ccccc2)ccc1O	101% (inactive)
COc1ccc(C(=O)N/N=C/c2ccc(N3CCOCC3)s2)cc1OC	103% (inactive)
COc1cc(/C=N/NC(=O)C(=O)NCC2CCCO2)ccc1O (centres undefined)	102% (inactive)
Cc1cc(C)c(S(=O)(=O)Nc2ccc(O)cc2)c(C)c1	87.9% (inactive)
O=C(Nc1ccccn1)c1ccc2ccccc2c1O	92.8% (inactive)
COc1ccc(NC(=S)Nc2cccc3ccccc23)cc1OC	105% (inactive)
O=C(Nc1ccc(O)cc1)c1ccc(C(=O)c2ccccc2)o1	103% (inactive)
CCCCNc1nc(=S)[nH]c2cc(OC)c(OC)cc12	105% (inactive)
COc1ccc(CCNc2nc(=S)[nH]c3cc(OC)c(OC)cc23)cc1OC	96.6% (inactive)
